Laboratory results as given in PubChem BioAssay (NCATS).
Where “and” joins values, the source holds several entries; their conditions need not be identical. Equal values may be shown once. Records with an inconclusive call do not appear. Calls of active or inactive are those of the source. The call rests on the fitted dose curve; in most records, active means well fitted curve in the direction sought with a large enough effect; inconclusive means small, poorly fitted or top-dose-only effect, or another doubt; inactive means no such curve, though single readings can be large; an effect the other way counts as inactive or inconclusive.

What was measured:
[1] = Cellular Toxicity (caspase-3) MRC-5 (AID 659);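 further: 0% = DMSO basal and 100% = 10 µM staurosporine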
Outline: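 Luminescent Caspase-Glo 3/7 read-out (1 h, room temperature) after a 16 h, 37 °C compound exposure of MRC-5 lung fibroblasts at 1500 cells/well. Concentration-response AC50 from Hill equation; 0% DMSO, 100% 10 uM staurosporine.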

[2] = Cellular Toxicity (caspase-3) Mesangial (AID 660);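 further: combined caspase 3 and 7 activity read by Caspase-Glo luminescence; cells exposed to compound for 16 h before the caspase read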
Outline: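 Seed cells derived from normal human renal glomeruli, incubate 5 h, add compounds across concentrations and incubate 16 h at 37 °C. Caspase 3/7 activation is then quantified by luciferase light, with AC50 derived by Hill modeling.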

[3] = Cellular Toxicity (caspase-3) SK-N-SH (AID 661);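 further: 0% = DMSO basal and 100% = 10 µM staurosporine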
Outline: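 Cells were seeded and incubated 5 hr at 37 °C, dosed with compound over a concentration range for 16 hr, then given Caspase-Glo 3/7 reagent for 1 hr at room temperature before luminescence reading.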

[4] = Cellular Toxicity (caspase-3) H-4-II-E (AID 663); settings: Potency: caspase-3 activation;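 further: cells exposed to compound for 16 hr before readout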
Outline: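 Caspase 3/7 activation measured by luminescent aminoluciferin substrate cleavage after 16 hr compound treatment of H-4-II-E cells in complete medium. Increase normalized between DMSO (basal) and 100 uM tamoxifen (100%); Hill-equation AC50 from concentration-response.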

[5] = Cellular Toxicity (caspase-3) Hek293 (AID 664); settings: HEK293 caspase-3 activation, DMSO = 0%, 100 µM tamoxifen = 100%; at 92.2 µM (top of the series);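 further: cells exposed to compound for 16 h at 37 °C before readout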
Outline: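 qHTS, HEK293 (human embryonic kidney), 16 h cpd exposure in complete medium. Caspase-3/7 activation = luminescence increase; normalized to DMSO/100 uM tamoxifen; Hill-fit AC50.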

[6] = Cellular Toxicity (caspase-3) N2a (AID 665);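 further: compound exposure lasted 16 h at 37 °C before readout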
Outline: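 Caspase-3/7 activation, measured as increased luminescence from aminoluciferin release, is quantified in mouse N2a cells exposed to compounds for 16 h. Values are normalized to DMSO and 10 uM staurosporine, with AC50 derived by Hill modelling.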

[7] = Cellular Toxicity (caspase-3) NIH 3T3 (AID 666);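 further: 0% = DMSO basal and 100% = 100 µM tamoxifen stimulation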
Outline: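 Cells were plated at 1000 per well and incubated 5 hr at 37°C, then compound was added for 16 hr. Caspase-Glo 3/7 reagent followed for 20 min at room temperature before luminescence was read.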

[8] = Cellular Toxicity (caspase-3) Renal Proximal Tubule (AID 667); settings: Potency: caspase-3 activation;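 further: cells exposed to compound for 16 hours at 37 °C before detection; 0% = DMSO basal and 100% = 10 µM staurosporine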
Outline: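 In qHTS format, rat primary proximal tubule cells seeded at 1000 per well are exposed to compounds for 16 hours at 37 °C. An increase in Caspase-Glo 3/7 luminescence indicates caspase activation.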

[9] = target: Cytochrome P450 2C9 (Homo sapiens) (UniProt P11712); test: qHTS Assay for Inhibitors and Substrates of Cytochrome P450 2C9 (AID 883); further: on the % scale 0 is the no-effect control and ±100 the full control effect; nearly all actives have a fitted effect of over 60% in size
Outline: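 Luminescent read-out of deoxyluciferin hydroxylation, normalized to 57uM sulphaphenazole (AC100). Reaction: 10nM enzyme, 100uM Luciferin-H (equal to KM), 25mM KPO4, 10 min compound preincubation, then 60 min with NADPH regeneration, both at 37C.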

[10] = target: Cytochrome P450 3A4 (Homo sapiens) (UniProt P08684); test: qHTS Assay for Inhibitors and Substrates of Cytochrome P450 3A4 (AID 884); further: potency means the concentration at half of the fitted maximal effect; nearly all actives have a fitted effect of over 50% in size
Outline: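 Luminescent readout of luciferin produced by CYP3A4 (20 nM) dealkylation of Luciferin-PPXE, 25 uM (its KM). NADPH-driven reaction ran 60 min at RT after 10 min compound preincubation; data scaled to 57 uM ketoconazole as 100% inhibition.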

[11] = target: Cytochrome P450 3A4 (Homo sapiens) (UniProt P08684); test: qHTS Assay for Activators of Cytochrome P450 3A4 (AID 885); further: nearly all actives have a fitted effect of over 65% in size
Outline: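 Human CYP3A4 dealkylates Luciferin-PPXE to luciferin, which luciferase detection converts to light. Substrate was at its KM (25uM), buffer 200mM KPO4, reaction 60 min at RT.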

[12] = target: Cytochrome P450 2D6 (Homo sapiens) (UniProt P10635); test: qHTS Assay for Inhibitors and Substrates of Cytochrome P450 2D6 (AID 891); further: potency means the concentration at half of the fitted maximal effect; nearly all actives have a fitted effect of over 60% in size
Outline: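 Luminescent read-out of luciferin formed by 5 nM human CYP2D6 demethylating 30 uM Luciferin-ME EGE (Km level) over 60 min at room temperature after NADPH regeneration addition. Data normalized to full inhibition by 1.43 uM quinidine.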

[13] = target: Cytochrome P450 2C19 (Homo sapiens) (UniProt P33261); test: qHTS Assay for Inhibitors and Substrates of Cytochrome P450 2C19 (AID 899); further: on the % scale 0 is the no-effect control and ±100 the full control effect; nearly all actives have a fitted effect of over 60% in size
Outline: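 Luminescence readout of luciferin formed from 10uM Luciferin-H EGE (KM level) by 5 nM CYP2C19 in 50mM KPO4. 60 min NADPH-driven reaction at 37C after 10 min compound preincubation; data scaled to 57uM ketoconazole inhibition.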

[14] = MultiTox-Fluor Cytotoxicity Assay - LYMP1-001 - Dead Cells (AID 946);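 further: 0% = DMSO and 100% = tetraoctylammonium bromide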
Outline: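 LYMP1-001 lymphoblastoid cells (2500/well) treated 16 h at 37 C. Dead-cell protease cleavage of bis-AAF-R110 read at Ex/Em 485/520. Normalized to DMSO and 15 uM tetraoctylammonium bromide; AC50 from Hill fits.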

[15] = MultiTox-Fluor Cytotoxicity Assay - LYMP1-001 - Live Cells (AID 947); further: potency means the concentration at half of the fitted maximal effect
[16] = Cell Viability - LYMP1-002 - Assay at 16 hr (AID 948); further: potency means the concentration at half of the fitted maximal effect
Outline: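 Acute cytotoxicity is scored as a concentration-dependent fall in intracellular ATP in a human lymphoblastoid line (LYMP1-002) after 16 hr compound exposure at 37 C, measured by luciferase luminescence.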

[17] = MultiTox-Fluor Cytotoxicity Assay - LYMP1-002 - Dead Cells (AID 960);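 further: 0% = DMSO and 100% = tetraoctylammonium bromide; nearly all actives have a fitted effect of over 60% in size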
Outline: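 Cells were plated, rested 5 hr, then treated with compound dilution series for 16 hr at 37 C. After adding substrate reagent and 60 min at room temperature, dead-cell protease fluorescence gave concentration-response curves fitted by the Hill equation.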

[18] = MultiTox-Fluor Cytotoxicity Assay - LYMP1-003 - Dead Cells (AID 961);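 further: 0% = DMSO and 100% = tetraoctylammonium bromide; nearly all actives have a fitted effect of over 70% in size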
Outline: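 LYMP1-003 human lymphoblastoid cells (2500/well) exposed to compound 16 h at 37 C in complete medium; dead-cell protease read with bis-AAF-R110 fluorescence (Ex/Em 485/520) after 60 min at room temperature. Normalized to DMSO and 15 uM tetraoctylammonium bromide; AC50 from Hill fit.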

[19] = Cell Viability - LYMP1-003 - Assay at 24 hr (AID 963); further: potency means the concentration at half of the fitted maximal effect
Outline: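 Cytotoxicity is scored as a concentration-dependent fall in ATP-linked luciferase signal in human lymphoblastoid LYMP1-003 cells treated 24 hr at 37 C in complete culture medium.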

[20] = Cell Viability - LYMP1-003 - Assay at 40 hr (AID 964)
Outline: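 Luminescent ATP signal (CellTiter-Glo) served as the viability read-out after 40 hr compound treatment of human lymphoblastoid LYMP1-003 cells at 37 C. Decreases in ATP were fitted with the Hill equation to give AC50.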

Sequence of Cytochrome P450 3A4 (Homo sapiens) (P08684 whole entry, looked up): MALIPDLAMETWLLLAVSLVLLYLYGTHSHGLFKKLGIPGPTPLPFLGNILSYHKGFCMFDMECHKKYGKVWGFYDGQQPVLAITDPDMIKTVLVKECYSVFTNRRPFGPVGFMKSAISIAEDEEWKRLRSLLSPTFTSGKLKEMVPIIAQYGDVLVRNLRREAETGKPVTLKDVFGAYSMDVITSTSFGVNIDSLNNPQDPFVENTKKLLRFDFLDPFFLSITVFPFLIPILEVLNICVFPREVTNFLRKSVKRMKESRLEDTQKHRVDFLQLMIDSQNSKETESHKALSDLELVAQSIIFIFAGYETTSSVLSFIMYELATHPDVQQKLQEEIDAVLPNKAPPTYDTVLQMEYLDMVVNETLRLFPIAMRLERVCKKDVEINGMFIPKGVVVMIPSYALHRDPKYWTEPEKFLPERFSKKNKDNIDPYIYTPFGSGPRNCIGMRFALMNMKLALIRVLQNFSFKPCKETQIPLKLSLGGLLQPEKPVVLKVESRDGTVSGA
Sequence of Cytochrome P450 2C19 (Homo sapiens) (P33261 whole entry, looked up): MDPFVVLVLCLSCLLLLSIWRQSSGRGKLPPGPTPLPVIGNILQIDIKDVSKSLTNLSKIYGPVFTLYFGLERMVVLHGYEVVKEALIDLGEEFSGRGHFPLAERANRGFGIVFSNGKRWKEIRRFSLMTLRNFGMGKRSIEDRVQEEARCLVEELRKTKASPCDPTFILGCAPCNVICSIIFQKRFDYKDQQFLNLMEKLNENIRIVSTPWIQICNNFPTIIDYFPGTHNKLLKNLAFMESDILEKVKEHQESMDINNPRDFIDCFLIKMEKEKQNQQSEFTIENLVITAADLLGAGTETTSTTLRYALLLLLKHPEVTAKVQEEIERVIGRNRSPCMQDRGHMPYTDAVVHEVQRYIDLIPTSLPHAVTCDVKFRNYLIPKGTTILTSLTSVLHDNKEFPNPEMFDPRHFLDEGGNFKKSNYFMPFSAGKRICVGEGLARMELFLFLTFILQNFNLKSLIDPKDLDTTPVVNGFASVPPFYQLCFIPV
Sequence of Cytochrome P450 2C9 (Homo sapiens) (P11712 whole entry, looked up): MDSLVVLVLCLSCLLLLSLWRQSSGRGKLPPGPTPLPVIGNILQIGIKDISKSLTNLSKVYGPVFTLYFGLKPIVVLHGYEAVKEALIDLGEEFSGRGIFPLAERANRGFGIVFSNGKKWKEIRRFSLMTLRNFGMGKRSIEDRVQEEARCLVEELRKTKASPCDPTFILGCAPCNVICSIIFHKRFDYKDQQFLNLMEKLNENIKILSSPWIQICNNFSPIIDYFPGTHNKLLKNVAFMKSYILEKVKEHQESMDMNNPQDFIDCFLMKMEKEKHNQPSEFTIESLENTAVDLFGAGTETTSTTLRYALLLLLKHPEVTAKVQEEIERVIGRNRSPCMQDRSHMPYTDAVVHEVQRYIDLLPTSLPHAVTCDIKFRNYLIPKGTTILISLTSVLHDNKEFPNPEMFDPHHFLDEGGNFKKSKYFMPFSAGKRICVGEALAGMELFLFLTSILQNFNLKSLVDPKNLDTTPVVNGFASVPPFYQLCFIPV
Sequence of Cytochrome P450 2D6 (Homo sapiens) (P10635 whole entry, looked up): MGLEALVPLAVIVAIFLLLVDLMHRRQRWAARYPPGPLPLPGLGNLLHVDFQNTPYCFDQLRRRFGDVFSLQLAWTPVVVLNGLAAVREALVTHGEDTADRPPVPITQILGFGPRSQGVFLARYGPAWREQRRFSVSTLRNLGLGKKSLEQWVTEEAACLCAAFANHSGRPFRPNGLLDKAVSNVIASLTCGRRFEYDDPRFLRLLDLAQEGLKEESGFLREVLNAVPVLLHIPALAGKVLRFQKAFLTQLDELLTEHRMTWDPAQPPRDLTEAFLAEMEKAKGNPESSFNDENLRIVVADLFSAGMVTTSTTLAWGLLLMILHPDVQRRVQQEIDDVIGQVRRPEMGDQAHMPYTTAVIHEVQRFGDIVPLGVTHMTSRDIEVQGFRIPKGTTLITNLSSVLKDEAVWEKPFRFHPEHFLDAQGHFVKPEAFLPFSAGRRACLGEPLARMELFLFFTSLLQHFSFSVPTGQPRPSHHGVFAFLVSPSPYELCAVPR

N=C1C=CC(=C(c2ccc(N)cc2)c2ccc(N)cc2)C=C1
inactive: outcome [1] | outcome [2] | outcome [3] | Potency [4] | caspase-3 activation [5] -1.95% | outcome [6] | outcome [7] | Potency [8] | Potency [9] | Potency [11] | Potency [13] | Potency [14] | Potency [17] | Potency [18]
active: Potency [10] 12.6 µM and 3.16 µM | Potency [12] 1.58 µM | Potency [15] 15.8 µM | Potency [16] 25.1 µM | Potency [19] 15.8 µM | Potency [20] 12.6 µM
